# Screening results deposited in PubChem BioAssay by National Center for Advancing Translational Sciences (NCATS).
# Tb PFK inh-1: inhibitors of T. brucei phosphofructokinase; 330,000 compounds, 0.17% hits; AID 485367; O15648; T. brucei PFK, ADP-Glo luminescence; Potency, µM (series often up to 57.5 µM), inactives show top-dose activity, negative = inhibition, hits mostly inhibitors;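 also: potency is read from the fitted curve at half-maximal effect; 0% = uninhibited 1x PFK enzyme wells and -100% = no-enzyme wells; nearly all actives have a fitted effect of over 60% in size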
# Target sequence (O15648 whole entry, looked up): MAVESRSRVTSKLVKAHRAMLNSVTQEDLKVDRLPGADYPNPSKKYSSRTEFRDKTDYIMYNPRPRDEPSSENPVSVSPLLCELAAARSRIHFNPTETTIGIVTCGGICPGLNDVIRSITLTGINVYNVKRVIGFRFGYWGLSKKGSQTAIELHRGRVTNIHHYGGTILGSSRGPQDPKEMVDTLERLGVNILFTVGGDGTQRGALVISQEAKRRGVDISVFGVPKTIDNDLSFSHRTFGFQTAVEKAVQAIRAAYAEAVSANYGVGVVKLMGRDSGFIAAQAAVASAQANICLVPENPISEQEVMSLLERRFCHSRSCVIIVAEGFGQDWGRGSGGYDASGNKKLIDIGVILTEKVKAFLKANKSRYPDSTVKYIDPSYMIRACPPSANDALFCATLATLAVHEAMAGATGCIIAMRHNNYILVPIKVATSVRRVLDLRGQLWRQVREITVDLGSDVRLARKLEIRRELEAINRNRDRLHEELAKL
#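 PFK 1.25 nM, F6P 0.5 mM, ATP 0.1 mM, 0.1 M TEA pH 8.0, 5 mM MgCl2, 0.01% Tween20, 0.1% BSA; 45 min RT. ADP-Glo readout. qHTS titration up to 57 uM; curves fitted, compounds curve-classed.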
# BCR signal inh: blocks chronic active B-cell receptor signaling | ABC-DLBCL IkBa-CBG/CBR reporter, luminescence ratio, 4 h | Potency, µM (highest dose often 46.1 µM), for the others: top-dose activity change, negative = inhibition, most hits filed as inhibitors | 340,000 compounds, 0.05% hits | AID 493014; active = well fitted inhibition curve with a large enough effect in the signal ratio, with a control signal flat, not every such curve was filed as active; inconclusive = small, poorly fitted or top-dose-only effect, or effect the other way, or a change in a side signal; the % refers to the signal ratio;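 also: potency is read from the fitted curve at half-maximal effect; plate controls were basal doxycycline-induced cells for no effect and cells given 10 µM MG132 for full effect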
#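 Compounds up to 46 uM were incubated four hours with TMD8 cells whose green CBG68 luciferase is fused to IkappaBalpha; red CBR luminescence normalised the signal, and concentration-effect curves were fitted to fusion, red and ratio data.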
# Pin1 inh: inhibitors of human Pin1; 390,000 compounds, 0.009% hits; AID 504891; Potency, µM (series often up to 115 µM), for the others: at the top dose activity, negative = inhibition, actives largely listed as inhibitors; Pin1 FP peptide displacement, HiFluor488, 10 min; active = well fitted inhibition curve with a large enough effect in the polarisation, with a control signal flat, not every such curve was filed as active; inconclusive = small, poorly fitted or top-dose-only effect, or effect the other way, or a change in a side signal; inactive = no such curve, though single readings can be large or run the other way; the % refers to the polarisation; also: potency is read from the fitted curve at half-maximal effect; % is scaled to controls: 0 for no effect and ±100 for the full control effect
# Target sequence (Q13526 whole entry, looked up): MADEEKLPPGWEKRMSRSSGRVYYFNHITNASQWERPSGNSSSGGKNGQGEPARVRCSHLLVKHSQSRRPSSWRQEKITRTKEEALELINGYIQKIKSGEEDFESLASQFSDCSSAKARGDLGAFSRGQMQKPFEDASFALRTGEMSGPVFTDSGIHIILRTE
# PGK inhibitor: blocks T. brucei phosphoglycerate kinase; P07378; Potency, µM (titrated, usually from 57.5 µM), for inactives: top-dose activity change, negative = inhibition, most hits filed as inhibitors; PGK/GAPDH coupled, Kinase-Glo luminescence, 60 min; 380,000 compounds, 0.043% hits; also: potency is read from the fitted curve at half-maximal effect; % is scaled to controls: 0 for no effect and ±100 for the full control effect; nearly all actives have a fitted effect of over 60% in size
#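 Recombinant glycosomal PGK reaction used 1,3-bisphosphoglycerate generated in-well by GAPDH (100nM final) in 100mM TEA pH 7.6, 5mM MgCl2, 0.01% Tween-20. After 60 minutes at room temperature, ATP was read by Kinase-Glo Plus luminescence end-point.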
# PI4K2A inh: PI4K2A (human) kinase inhibition; activity change, negative = inhibition, % at 76.9 µM; 420,000 compounds, 0.13% hits; AID 1346378; purified PI4K2A, ADP-Glo luminescence, 1 h; hits give low values; in the data active = activity change below about -50%; inconclusive = mostly about -30% to -49%;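 also: -100% = wells without enzyme as full effect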
#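 In this quantitative HTS, ADP production by PI4K2A was quantified luminescently after 1 h at ambient temperature; 100 microM adenosine served as plate-quality control.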
# TbPFK ATP: orthogonal confirmation of T. brucei phosphofructokinase inhibitors. AID 504636. 1,100 compounds, 47% hits. shares compounds with Tb PFK inh-1. Potency, µM (series often up to 57.5 µM), for inactives: top-dose inhibition. Tb PFK enzyme, ATP depletion, Kinase-Glo Plus luminescence; calls by dose curve; also: potency is read from the fitted curve at half-maximal effect; nearly all actives have a fitted effect of over 60% in size
# Tb PFK inh-2: T. brucei PFK enzyme inhibition, hit validation. shares compounds with Tb PFK inh-1. purified T. brucei PFK, ADP-Glo luminescence, 45 min. Potency, µM (top dose mostly 57.5 µM), for inactives: top-dose activity change, negative = inhibition, most hits filed as inhibitors. 1,100 compounds, 41% hits. AID 504637;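 also: potency is read from the fitted curve at half-maximal effect; plate controls were full PFK enzyme control for no effect and no enzyme control for full effect; nearly all actives have a fitted effect of over 60% in size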
# An asterisk follows results filed as active; i = inactive; ? = inconclusive; . = not tested or not shown. Rows were chosen to be rich in hits. Some 0.34% of all compounds tested hit in one or more screens of this group. Unless noted, calls follow the shape of the dose curve; as a rule, active = well fitted curve in the direction sought with a large enough effect; inconclusive = small, poorly fitted or top-dose-only effect, or another doubt; inactive = no such curve, though single readings can be large; an effect the other way counts as inactive or inconclusive.
SMILES,Tb PFK inh-1,BCR signal inh,Pin1 inh,PGK inhibitor,PI4K2A inh,TbPFK ATP,Tb PFK inh-2
CN1Cc2cc(C(=O)N3CCC(C4CCNCC4)CC3)ccc2NC(CC(=O)O)C1=O (centres undefined),.,.,.,.,-2,.,.
Oc1cc(-n2cccn2)c(O)cc1-n1cccn1,19µM*,?,-4%,-3%,-3,?,?
CC(CNc1ccc(Cl)cc1)(CNc1ccc(Cl)cc1)[N+](=O)[O-],.,.,2%,-4%,6,.,.
Oc1ccc(/C=C/c2ccccc2)c2cccnc12,.,.,-1%,.,.,.,.
Cc1ccc(C(=O)NC(=S)Nc2ccc(-c3ccc(CO)o3)cc2)cc1,?,?,3%,i,-2,5%,0%
COc1ccc(-n2sc3ccc(F)cc3c2=O)cc1,6.7µM*,?,-21%,-6%,-19,?,?
O=C1C=C(NCc2ccc(Cl)c(Cl)c2)CC1,4.8µM*,?,-1%,-1%,-3,4.8µM*,6µM*
NS(=O)(=O)c1cc(C(=O)NC2CCSc3ccccc32)ccc1Cl (centres undefined),?,6%,.,1µM*,-17,?,?
CCOc1ccccc1NC(=O)COc1coc(CN2CCc3ccccc32)cc1=O,?,0%,-3%,-3%,-1,13%,-21%
CC(=O)CC/C=C(\C)CC/C=C(\C)CC/C=C(\C)CCC=C(C)C,.,.,.,.,-1,.,.
CC(NC(=O)CCl)c1ccc(Cl)c(Cl)c1 (centres undefined),19µM*,?,0%,-9%,7,21µM*,24µM*
O=C(Nc1ccc2c(c1)OCO2)c1cccc2c1C(=O)N(Cc1cccnc1)C2,?,-2%,?,-3%,-6,?,?
O=C1C(=O)N(CCCn2ccnc2)C(c2cccc(Br)c2)/C1=C(\O)c1ccc2c(c1)OCCO2 (centres undefined),?,2%,2%,-5%,-2,?,?
CC(c1cccs1)N(Cc1ccco1)C(=O)Nc1ccc(Cl)c(Cl)c1 (centres undefined),?,15%,2%,6%,3,10%,-2%
CC(=O)O[C@H]1CC[C@@]2(C)C(=CC[C@@H]3[C@@H]2CC[C@]2(C)C(C(C)=O)=CC[C@@H]32)C1,.,.,.,.,3,.,.
CCSc1nnc(NC(=O)COc2ccc3ccccc3c2)s1,?,1%,11%,10%,2,-33%,?
CCOC(=O)c1ccc(-n2cnc3c(c2=N)C(c2cccc(OC)c2)c2c(ccc4ccccc24)O3)cc1 (centres undefined),.,.,10%,.,.,.,.
CC1=C(C(=O)Nc2ccccc2)C(c2ccccn2)n2ncnc2N1 (centres undefined),.,.,2%,-10%,2,.,.
O=C1Cc2cc(Cl)ccc2N1,.,.,.,.,0,.,.
O=C(O)CCCNC(=O)c1ccc(NC(=O)Cc2ccc(Cl)cc2)cc1,?,6%,0%,i,0,?,?
Oc1ccc(C(=S)N2CCN(Cc3ccccc3)CC2)cc1,?,0%,4%,6%,0,9.5µM*,19µM*
O=C(CSc1nnc(-c2ccncc2)n1Cc1ccco1)Nc1nccs1,0%,0%,3%,-1%,3,.,.
Oc1ccc(C2CNCCc3c2cc(O)c(O)c3Cl)cc1 (centres undefined),0%,-9%,-11%,0%,-11,.,.
Cc1ccc(C)c(-n2sc3ccc(F)cc3c2=O)c1,3µM*,?,-5%,i,-1,19µM*,17µM*
CCn1cc(C(=O)NCc2ccco2)c(=O)c2cc(F)c(N3CCN(C(=O)c4ccco4)CC3)cc21,9.5µM*,-4%,?,5%,-5,?,?
SMILES,Tb PFK inh-1,BCR signal inh,Pin1 inh,PGK inhibitor,PI4K2A inh,TbPFK ATP,Tb PFK inh-2
O=c1cc(-c2ccc(O)c(O)c2)oc2cc(O[C@@H]3O[C@H](CO)[C@@H](O)[C@H](O)[C@H]3O)cc(O)c12,?,6%,?,-5%,-14,?,?
COc1cccc(CNc2ccc(F)c([N+](=O)[O-])c2)c1O,?,-7%,-2%,3%,2,19µM*,30µM*
CC(=O)Nc1cccc(S(=O)(=O)N2CCCN(S(=O)(=O)c3ccc4c(c3)OCCO4)CC2)c1,.,.,5%,.,.,.,.
CCOC(=O)C1(c2ccccc2)CCN(CCc2ccc(N)cc2)CC1,.,.,.,.,2,.,.
CC(=O)Nc1ccc(C(=O)NNC(=O)CCc2ccccc2)cc1,0%,-8%,-4%,i,9,.,.
CC1(C)C(=O)Nc2ccccc2N1C(=O)COC(=O)Cc1ccc(Cl)c(Cl)c1,24µM*,-4%,1%,-4%,-5,?,?
Cc1ccc2scc(N3CCN(c4ccc(F)cc4)CC3)c(=O)c2c1,.,.,2%,-11%,0,.,.
Cc1cc(NS(=O)(=O)c2ccc(NC(=O)/C=C/c3ccc(C)o3)cc2)nc(C)n1,?,?,0%,-1%,-5,-12%,?
O=c1c(O[C@@H]2O[C@H](CO)C(O)C2O)c(-c2ccc(O)c(O)c2)oc2cc(O)cc(O)c12 (some centres undefined),?,-1%,-1%,-15%,2,.,.
O=C(CCS(=O)(=O)c1ccc(Br)cc1)NCc1ccco1,17µM*,-8%,-3%,13µM*,-9,2.7µM*,5.4µM*
COC(=O)C1CCN(C(=O)c2cc(-c3ccco3)nc3ccccc23)CC1,2.7µM*,8%,.,?,-24,?,-26%
Cc1cc2c(s1)c1cnn(Cc3ccc(S(C)(=O)=O)cc3)c(=O)c1n2C,.,.,9%,.,.,.,.
COc1ccc(C2Nc3ccccc3C(=O)N2Cc2ccccc2C(F)(F)F)cc1COc1ccc(NC(C)=O)cc1 (centres undefined),.,.,9%,.,.,.,.
S=C(NCc1ccc(Cl)c(Cl)c1)NCc1ccco1,27µM*,7%,1%,-7%,1,11µM*,21µM*
COc1ccc(-c2nc3ccccn3c2CN2CCN(c3ccccc3F)CC2)cc1,-1%,-11%,14%,-1%,1,.,.
O=C(Cc1ccc(Cl)cc1)Nc1ccc(S(=O)(=O)Nc2ncccn2)cc1,21µM*,?,13%,-11%,-3,11µM*,19µM*
Cc1ccc(/C=C2/NC(=O)N(Cc3ccccc3F)C2=O)o1,?,-15%,7%,i,4,?,-27%
Cc1cc(OCC(=O)OCC(=O)N2c3ccccc3NC(=O)C2(C)C)ccc1Cl,?,3%,?,-13%,-8,.,.
CCC(=O)Nc1ccc(S(=O)(=O)Nc2ncccn2)cc1,2%,5%,-3%,8%,3,.,.
O=C(Nc1ccc(S(=O)(=O)NC2=NCCCCC2)cc1)c1ccc(Cl)c([N+](=O)[O-])c1,?,0%,0%,-1%,2,13µM*,?
Cc1nn(Cc2ccc(Cl)c(Cl)c2)c(C)c1NC(=O)c1cc(CC(C)C)on1,30µM*,-15%,0%,-3%,4,11µM*,12µM*
Cc1nnc(NC(=O)C2CC(=O)N(c3ccc4c(c3)OCCO4)C2)s1 (centres undefined),-4%,0%,-3%,-3%,-4,.,.
